Activity (Tm shift, normalised) data for 77 molecules are collected here from PubChem BioAssay AID651658 (Broad Institute, 2012).

The structures appear in SMILES notation. Out of some 340,000 compounds screened, about 5,100 (1.5%) were called active.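 How the source made its calls: active means mean Tm shift, scaled 0 neutral to 100 positive control, at about 1.3% or above, every replicate too (limit read from the data); inconclusive means no clear call, values can overlap the other calls; inactive means the rest.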 Many of the other results were omitted from the sample, so actives are more common in it than they were.

The target of the test is Fibroblast growth factor 22 (Homo sapiens) (UniProt Q9HCT0). In words: FGF22 ligand-induced thermal stabilization – biophysical, thermal shift, single point, FGF22 synaptogenesis inhibitor project, primary screen (AID 651658). To be noted: recombinant FGF22 thermal shift, SYPRO orange fluorescence; at 9.99 µM; active compounds read high; percent of sucrose octasulfate shift, DMSO zero.
Chain of Fibroblast growth factor 22 (Homo sapiens) (Q9HCT0 whole entry, looked up): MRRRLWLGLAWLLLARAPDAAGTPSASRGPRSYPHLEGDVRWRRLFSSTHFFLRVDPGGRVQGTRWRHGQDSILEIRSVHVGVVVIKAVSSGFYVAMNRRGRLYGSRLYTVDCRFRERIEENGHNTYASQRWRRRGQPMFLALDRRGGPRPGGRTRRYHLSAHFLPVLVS
For `O=C(NCC1CC1)[C@H]1[C@H](CO)[C@H]2Cn3c(ccc(/C=C/c4ccccc4)c3=O)[C@@H]1N2C(=O)C1CCC1`, the activity (Tm shift, normalised) was 0.006% (inactive).

Regarding `Cc1ccc2c(Cl)c(C(=O)Nc3nn[nH]n3)sc2c1`, the activity (Tm shift, normalised) was -0.027% (inactive).

`CN1C(=O)c2cc(NC(=O)c3cnccn3)ccc2OC[C@H]2O[C@@H](CC(=O)NCC3CCCCC3)CC[C@@H]21`: the activity (Tm shift, normalised) was -0.186% (inactive). In the case of `CN1C(=O)c2cc(NC(=O)c3cccc(F)c3)ccc2OC[C@@H]2O[C@H](CC(=O)N3CCc4ccccc4C3)CC[C@@H]21` it was 1.53% (active); in that of `O=C(C[C@@H]1C[C@@H]2c3cc(NC(=O)Nc4ccc(C(F)(F)F)cc4)ccc3O[C@@H]2[C@@H](CO)O1)NCCc1ccccc1`, 0.083% (inactive); in that of `COc1ccccc1C(=O)Nn1cnnc1`, 0.115% (inactive). In the case of `CCc1nnc(NS(=O)(=O)c2ccc(NC(=S)NC(=O)/C=C/c3cccs3)cc2)s1` it was 43.7% (active).

In the case of `S=c1[nH]nc(COc2ccccc2)n1-c1ccccc1`, the activity (Tm shift, normalised) is 43.8% (active). As to `COc1ccccc1/C=N/N1CCN(Cc2ccccc2Cl)CC1`, the activity (Tm shift, normalised) is -0.025% (inactive). The figure for `COc1ccc2c3c(n(C)c2c1)[C@H](CO)N(CC1CC1)CC31CCN(C(=O)c2ccccc2)CC1` is -0.078% (inactive); for `C[C@@H]1CN([C@H](C)CO)C(=O)c2cc(NC(=O)CCCCCC(=O)Nc3ccccc3N)ccc2O[C@H]1CN(C)Cc1ccncc1` it is -0.063% (inactive). In the case of `O=c1c2c3c(sc2n(CCN2CCCC2)c(=O)n1Cc1ccccc1)CCCCC3` it was -0.07% (inactive). Turning to `CC(C)NC(=S)N1CCN(S(C)(=O)=O)CC1`, the activity (Tm shift, normalised) was -0.113% (inactive).

Regarding `O=C(c1ccc(F)cc1)N1CC2(C1)[C@H](c1ccccc1)[C@@H](CO)N2Cc1ccccn1`, the activity (Tm shift, normalised) was -0.271% (inactive). Turning to `COc1ccc(COCC(O)CN2CCC(C(N)=O)CC2)cc1` (configuration not stated), the activity (Tm shift, normalised) is -0.009% (inactive). In the case of `C/C=C/c1ccc2c(c1)O[C@H](CN(C)C(=O)Cc1ccncc1)[C@@H](C)CN([C@@H](C)CO)S2(=O)=O` it was -0.034% (inactive); in that of `CCN(CC(=O)Nc1cccc(S(N)(=O)=O)c1)Cc1nc2ccccc2c(=O)[nH]1`, 42.3% (inactive); in that of `CN(C)C(=O)c1ccc(-c2ccc([C@@H]3[C@@H](CO)N4CCCCN(CC5CC5)C[C@H]34)cc2)cc1`, -0.109% (inactive).

Regarding `O=C(Nc1cccc(Cl)c1)c1cncn1-c1ccc(F)cc1`, the activity (Tm shift, normalised) was 0.242% (inactive). In the case of `O=C(N/N=C/c1ccc(Cl)c(Cl)c1)c1ccc2nc[nH]c2c1` it was 1.65% (active); in that of `COc1ccc2c3c([nH]c2c1)[C@@H](CO)N(C(=O)C1CC1)CC31CCN(Cc2nccs2)CC1`, 0.119% (inactive).

Regarding `Cc1ccc(CN2CCN(Cc3cn(C)nc3-c3ccccc3)CC2CCO)o1` (configuration not stated), the activity (Tm shift, normalised) is -0.412% (inactive). Consider `NC(c1ccccc1)c1csc(NC(=O)Nc2cccc(C(F)(F)F)c2)n1` (configuration not stated), for which the activity (Tm shift, normalised) is -0.154% (inactive). For `CCN1CCN(CC(=O)Nc2sc3c(c2C#N)CCC3)CC1`, the activity (Tm shift, normalised) is -0.078% (inactive). The figure for `O=C(Cc1cccs1)N/N=C/c1ccc(OCc2ccccc2)cc1` is 0.285% (inactive); for `C[C@@H]1CN([C@H](C)CO)C(=O)c2cc(NC(=O)c3ccncc3)ccc2O[C@@H]1CN(C)C(=O)Nc1ccc(F)cc1` it is -0.074% (inactive); for `COc1ccccc1-c1cnc2c(c1)C(=O)N([C@@H](C)CO)C[C@@H](C)[C@@H](CN(C)C(=O)c1cccnc1)O2` it is -0.285% (inactive).

For the molecule `Cc1ccc(C(C[N+](=O)[O-])c2c(C)cc3ccccn23)cc1` (configuration not stated), the activity (Tm shift, normalised) is 43.8% (active). With `CC=Cc1ccc2n(c1=O)C[C@@H]1[C@@H](CO)[C@H](C(=O)NCCC)[C@H]2N1C(=O)C1CC1` (mixture of isomers), the activity (Tm shift, normalised) is -0.404% (inactive). The figure for `C[C@H]1CCCCO[C@H](CN(C)S(C)(=O)=O)[C@@H](C)CN([C@@H](C)CO)C(=O)c2cc(NC(=O)C3CCCCC3)ccc2O1` is -0.096% (inactive). The figure for `Clc1ccc(-c2cccc3nccn23)cc1` is 0.174% (inactive); for `Cc1c(CCO)sc[n+]1CC(=O)OC12CC3CC(CC(C3)C1)C2` it is 1.45% (active).

In the case of `CC(C)NC(=O)Nc1ccc2c(c1)C(=O)N([C@@H](C)CO)C[C@@H](C)[C@H](CN(C)C)OCCCC[C@H](C)O2`, the activity (Tm shift, normalised) was -0.748% (inactive).

For `COc1ccccc1OCCOc1ccc(/C=C2\C(=N)N3N=C(C)SC3=NC2=O)cc1`, the activity (Tm shift, normalised) is -0.133% (inactive). With `Cc1cccc(C)c1NC(=O)C1(N(C(=O)c2ccccn2)c2ccc(O)cc2)CCCCC1`, the activity (Tm shift, normalised) is 43% (active). In the case of `C[C@@H]1CN([C@H](C)CO)C(=O)c2cc(N(C)C)ccc2O[C@@H]1CN(C)S(C)(=O)=O` it was -0.284% (inactive); in that of `Cc1ccccc1S(=O)(=O)N1C[C@@H]2N[C@H](C1)C2c1ccc(-c2cccc(C(=O)N(C)C)c2)cc1` (some centres not stated), 0.138% (inactive); in that of `CO[C@H]1CC[C@@H]2CCOc3c(C#N)cccc3C(=O)N(C)CCCC(=O)N(C)C[C@@H]1O2`, 0.064% (inactive). On to `CCN1CCN(C(=O)CSc2ccc(C)cc2)CC1`, for which the activity (Tm shift, normalised) is -0.037% (inactive). For `C[C@H](CO)N1C[C@H](C)[C@@H](CN(C)CC2CCCCC2)Oc2ccc(NC(=O)Cn3cnnn3)cc2CC1=O`, the activity (Tm shift, normalised) was -0.448% (inactive). In the case of `C[C@H](O)C#Cc1cnc2c(c1)C(=O)N([C@H](C)CO)C[C@@H](C)[C@H](CN(C)CC1CCCCC1)O2` it was -0.028% (inactive); in that of `COc1cccc(S(=O)(=O)N[C@@H]2CC[C@@H](CCNC(=O)Cc3ccncc3)O[C@H]2CO)c1`, 0.19% (inactive). With `CN(C)c1ccc(/C=N/Nc2cc(N3CCOCC3)nc(N3CCOCC3)n2)cc1`, the activity (Tm shift, normalised) is 43.5% (active). In the case of `COc1cc(Cl)c(C)cc1NC(=O)CN1CCCCCC1` it was -0.091% (inactive). In the case of `O=C(COC(=O)Cn1cnc2ccccc21)Nc1cccc2c1C(=O)c1ccccc1C2=O` it was 0.059% (inactive); in that of `O=C(CN1CCCCCC1)NCCN1C(=O)S/C(=C\c2ccccc2Cl)C1=O`, 0.458% (inactive); in that of `Cc1cc(C)cc(NC(=O)CSc2ccccc2)c1`, 43.4% (active).

As for `C[C@@H]1CCCCO[C@@H](CN(C)C(=O)CCCN(C)C)[C@@H](C)CN([C@H](C)CO)C(=O)c2cc(NC(=O)CCCN(C)C)ccc2O1`, the activity (Tm shift, normalised) is -0.145% (inactive). The figure for `O=C(CSc1nnc(-c2ccncc2)o1)Nc1cccc(Cl)c1` is 0.107% (inactive).

As for `N#C/C(=C/c1ccc(N2CCCCC2)o1)C(=O)NCCc1c[nH]c2ccccc12`, the activity (Tm shift, normalised) is -0.174% (inactive). On to `CN1CCN(C(=O)C[C@H]2CC[C@H]3[C@@H](COc4ccc(NC(=O)C5CCC5)cc4C(=O)N3C)O2)CC1`, for which the activity (Tm shift, normalised) is -0.349% (inactive).

As for `CC(CNC(=O)Cn1cnc2c(OCc3ccccc3)ncnc21)c1ccccc1` (configuration not stated), the activity (Tm shift, normalised) was -0.208% (inactive). The figure for `Cc1ccc(C(=O)N/C(=C/c2cccs2)C(=O)N2CCCCC2)cc1` is 0.095% (inactive). The figure for `OCCC1CN(Cc2ccc(Oc3ncccn3)cc2)CCN1CCc1ccccc1` (configuration not stated) is 0.032% (inactive); for `Cc1ccc(S(=O)(=O)NC2CCCCCC2)cc1` it is 43% (active); for `C(=N\Nc1ccc2ccccc2n1)/c1ccc2c(c1)OCO2` it is 41.5% (inactive). For the molecule `C[C@H](CO)N1C[C@H](C)[C@H](CN(C)Cc2ccc(C(=O)Nc3ccccc3N)cc2)Oc2c(NC(=O)Nc3ccccc3)cccc2C1=O`, the activity (Tm shift, normalised) is -0.326% (inactive). The figure for `CNS(=O)(=O)c1ccc(C(=O)NCC(=O)NCCc2ccc3c(c2)OCCO3)cc1` is 0.051% (inactive). As to `O=C(Cc1ccccn1)NCC[C@H]1CC[C@H](NC(=O)Nc2ccc(F)cc2)[C@@H](CO)O1`, the activity (Tm shift, normalised) was 0.059% (inactive).

As for `O=C(Cc1ccncc1)N[C@H]1CC[C@H](CCn2cc(-c3ccccc3F)nn2)O[C@@H]1CO`, the activity (Tm shift, normalised) is 0.035% (inactive).

Consider `C[C@H]1CN([C@@H](C)CO)C(=O)Cc2cc(NC(=O)Cc3cn(C)c4ccccc34)ccc2O[C@@H]1CN(C)Cc1ccccc1`, for which the activity (Tm shift, normalised) was 1.38% (active).

On to `CCCNC(=O)N1[C@H](C#N)[C@@H](c2ccccc2)[C@H]1CO`, for which the activity (Tm shift, normalised) was 0.065% (inactive). As to `O=[N+]([O-])c1cc2ccccc2nc1-c1ccccc1`, the activity (Tm shift, normalised) is 42.3% (inactive). With `COc1ccc(NC(=O)CSc2nnc(Cc3ccccc3)c(=O)n2N)cc1`, the activity (Tm shift, normalised) was -0.143% (inactive). `COc1ccc2c3c(n(C)c2c1)[C@H](CO)N(C(C)=O)CC31CCN(Cc2cccnc2)CC1`: the activity (Tm shift, normalised) is -0.052% (inactive).

`Cc1ccccc1OCC(O)CN1CCN(c2ccccn2)CC1` (configuration not stated): the activity (Tm shift, normalised) was 44.2% (active).

As to `O=C(NC(=S)N1CCc2ccccc21)c1ccco1`, the activity (Tm shift, normalised) is 0.306% (inactive). On to `O=C(NC1CCCCC1)N1CC2(C1)[C@H](c1ccccc1)[C@@H](CO)N2S(=O)(=O)Cc1ccccc1`, for which the activity (Tm shift, normalised) was -0.24% (inactive). In the case of `O=C(NCCc1c[nH]c2ccccc12)C(=O)NCC1CCCO1` (configuration not stated), the activity (Tm shift, normalised) was 1.53% (active). In the case of `O=C(Nc1ccc(C(F)(F)F)cc1)N[C@@H]1CC[C@@H](CCNC(=O)c2ccccc2F)O[C@H]1CO` it was 0.08% (inactive). In the case of `COc1ccc(C(C(=O)NC(C)(C)C)N(Cc2ccc(F)cc2)C(=O)CCC(=O)Nc2cc(C)on2)cc1` (configuration not stated) it was -0.347% (inactive). In the case of `Cc1cc(NC(=O)CCC(=O)N(CC(=O)NCC2CCCO2)c2ccccc2)no1` (configuration not stated) it was 0.811% (inactive).

Regarding `CN(CCc1cn[nH]c1)C(=O)CC1C(=O)NCCN1Cc1cccc(Oc2ccccc2)c1` (configuration not stated), the activity (Tm shift, normalised) is 0.231% (inactive).

Consider `CCNS(=O)(=O)c1ccc(CCC(=O)N2CCN(c3ccc(OC)cc3)CC2)cc1`, for which the activity (Tm shift, normalised) was 0.369% (inactive). In the case of `Cc1ccc(S(=O)(=O)Nc2nc3ccccc3s2)cc1[N+](=O)[O-]`, the activity (Tm shift, normalised) was 2.09% (active). With `COc1ccccc1C(=O)NNC(=O)c1ccc(NC(=O)c2ccccc2)cc1`, the activity (Tm shift, normalised) is 1.4% (active). `COc1ccccc1NC(=O)CSc1nnc(CNC(=O)c2ccccc2F)o1`: the activity (Tm shift, normalised) is 0.09% (inactive).
